Laboratory results: the supplement of paper PMC9950053
Where a name gives a salt, the structure may show the parent alone.

Each compound was assayed on Danio rerio larvae (5 dpf) (assay: combined optomotor response (time in upper well half, down vs up moving lines, periods 7-14) minus DMSO control (percentage points); higher = stronger optomotor response than DMSO larvae). Conditions: 10 µM; exposure time: 3 h pre-incubation + 3 h imaging.
Experimental: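 Wild-type 5 dpf zebrafish larvae (n=48 per drug, 96-well plates, 28.5 °C) were exposed to Tocris FDA-approved library compounds at 10 µM (0.1% DMSO) for 3 h before and 3 h during imaging. Images were taken every 6 s during visual and acoustic stimuli, and larvae were tracked with Z-LaP Tracker. Each measure is the treated-group mean minus the DMSO control mean (n=844), in percentage points. This mapping covers compounds with 5-character plate codes.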

**Q.** `COc1ccc(C(CN(C)C)C2(O)CCCCC2)cc1` (stereo unspecified) [Venlafaxine hydrochloride] was tested. Which combined optomotor response did it give?
**A.** -1.24
